Shown are actives, neighbours in structure and some others; about 11% of the full set was active somewhere.
AmpC no deterg = qHTS Inhibitors of AmpC Beta-Lactamase (assay without detergent); Potency, µM (top dose mostly 57.1 µM), for the others: at the highest dose activity change, negative = inhibition, most hits filed as inhibitors; actives 0.52% (n = 330,000); AID 485341, 2010; AmpC nitrocefin hydrolysis, absorbance 480 nm, 0.0001% Triton;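 also: plate controls were no compound for no effect and no enzyme for full effect; nearly all actives have a fitted effect of over 20% in size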
Target sequence (P00811 whole entry, looked up): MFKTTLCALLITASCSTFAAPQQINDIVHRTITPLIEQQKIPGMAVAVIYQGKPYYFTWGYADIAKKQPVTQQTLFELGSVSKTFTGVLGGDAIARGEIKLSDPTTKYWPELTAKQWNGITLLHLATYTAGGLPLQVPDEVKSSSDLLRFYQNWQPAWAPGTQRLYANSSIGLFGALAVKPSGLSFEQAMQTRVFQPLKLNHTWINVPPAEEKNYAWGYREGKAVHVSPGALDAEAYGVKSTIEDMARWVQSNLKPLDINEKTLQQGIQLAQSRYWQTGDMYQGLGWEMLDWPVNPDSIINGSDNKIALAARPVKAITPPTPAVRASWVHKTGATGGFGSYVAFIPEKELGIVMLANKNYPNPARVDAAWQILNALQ
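AmpC (5.3 nM in the dispensed reagent) in 20 mM phosphate pH 7.0 with 0.01% (detergent screen) or 0.0001% Triton X-100 was preincubated with compounds for 15 min at room temperature. Nitrocefin was then added from an 800 uM solution, and hydrolysis was followed at 480 nm.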
HCV inhibitor = qHTS Assay for Inhibitors of Hepatitis C Virus (HCV) | Potency, µM (highest dose often 41.8 µM), inactives show at the highest dose activity change, negative = inhibition, usual class: inhibitors | AID 651820, 2012 | Huh7.5.1 HCVcc-Cre infection, luciferase reporter, 44 h | actives 3.4% (n = 340,000)
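1,000 cells/well; 4 h culture; + compound; + HCVcc-Cre (~0.5 moi); 44 h; luciferase substrate, RT 15 min; read 15 sec.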
Pf growth 96h = Primary qHTS for delayed death inhibitors of the malarial parasite plastid, 96 hour incubation; actives 6.9% (n = 320,000); P. falciparum luciferase reporter growth, 96 h; Potency, µM (series often up to 28.7 µM), without a hit: at the top dose activity change, negative = inhibition, most hits filed as inhibitors
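Delayed-death screen, second-generation endpoint: infected erythrocytes, 2% hematocrit, 0.05% parasitemia final; 96 hours at 37 C, 5% CO2; luciferase detection reagent; luminescence decrease equals reduced growth.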
AMA1-RON2 inh = qHTS for Inhibitors of AMA1-RON; Towards Development of Antimalarial Drug Lead: Primary Screen | Potency, µM (top dose mostly 58.2 µM), for the others: at the highest dose activity change, negative = inhibition, actives largely listed as inhibitors | Plasmodium falciparum AMA1 (3D7) - RON2 peptide interaction | AID 720542, 2013 | AlphaScreen AMA1-biotinylated RON2 peptide binding | actives 0.2% (n = 360,000);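 also: 0% = vehicle wells and -100% = peptide control; nearly all actives have a fitted effect of over 45% in size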
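AMA1 (3D7) with his tag at 25 nM final met compounds first, then biotinylated RON2 peptide at 25 nM; detection used donor plus acceptor beads, 10 µg/mL apiece, read by AlphaScreen after 30 min at room temperature.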
AmpC detergent = qHTS Inhibitors of AmpC Beta-Lactamase (assay with detergent); Potency, µM (highest dose often 114 µM), without a hit: at the highest dose activity change, negative = inhibition, actives largely listed as inhibitors; AmpC hydrolysis of nitrocefin, absorbance 480 nm, 0.01% Triton; actives 0.041% (n = 370,000); P00811;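 also: 0% = no-compound wells and -100% = no-enzyme wells; nearly all actives have a fitted effect of over 25% in size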
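20 mM phosphate pH 7.0 + 0.01% (detergent screen) or 0.0001% Triton X-100; 5.3 nM AmpC reagent; cpd preinc 15 min RT; nitrocefin (800 uM stock) to start; A480 q20 s × 4 min; Activity was normalised to no-enzyme and no-compound control wells.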
Pf growth 48h = Primary qHTS for delayed death inhibitors of the malarial parasite plastid, 48 hour incubation. P. falciparum luciferase growth in erythrocytes, 48 h. Potency, µM (series often up to 28.7 µM), for the others: at the highest dose activity change, negative = inhibition, hits mostly inhibitors. actives 5.9% (n = 310,000)
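Parasite viability was followed by luminescence of a genomically integrated firefly luciferase. Cultures held 0.1% parasitemia at 2% hematocrit (final), incubated under 5% CO2 at 37 C.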
The depositor's hits bear a star; [ ] = another dose, or the depositor's remark. Calls follow the shape of the dose curve; as a rule, active = well fitted curve in the direction sought with a large enough effect; inconclusive = small, poorly fitted or top-dose-only effect, or another doubt; inactive = no such curve, though single readings can be large; an effect the other way counts as inactive or inconclusive. Unless noted, % is scaled to controls: 0 for no effect and ±100 for the full control effect; potency is read from the fitted curve at half-maximal effect.

`CCCN(C(=O)CSc1cc(-c2ccccc2)c2ccc(OC)cc2n1)C1CCS(=O)(=O)C1` (stereo unspecified) gave AmpC no deterg 164%, HCV inhibitor -15%, Pf growth 96h 9.3µM*, AMA1-RON2 inh -5%, AmpC detergent -5% and Pf growth 48h inconclusive.
For Cc1cccc(C)c1NC(=O)CCCSc1nnc(-c2ccc(F)cc2)n1-c1ccccc1 the results were AmpC no deterg 57%, HCV inhibitor inconclusive, Pf growth 96h 12µM*, AMA1-RON2 inh 7%, AmpC detergent -11% and Pf growth 48h -14%.
Screening Cc1nc(CS(=O)c2ccccc2)cc(N2CCOCC2)n1 (stereo unspecified) returned AmpC no deterg -13%, HCV inhibitor 2%, Pf growth 96h 8.3µM*, AMA1-RON2 inh 5%, AmpC detergent -12% and Pf growth 48h inconclusive.
`Cc1cc(C)c2c(=O)n(CC(=O)NCCCN3CCOCC3)sc2n1` gave AmpC no deterg 14µM*, HCV inhibitor -8%, Pf growth 96h inconclusive, AMA1-RON2 inh 18%, AmpC detergent 45µM* and Pf growth 48h -7%.
OC(CN1CCN(C(c2ccccc2)c2ccccc2)CC1)c1ccc(Br)cc1 (stereo unspecified) was read as AmpC no deterg -28%, HCV inhibitor inconclusive, Pf growth 96h 1.3µM*, AMA1-RON2 inh 6% and AmpC detergent -12%.
`COc1ccc(-c2nn(-c3ccccc3)cc2/C=C2/SC(=S)N(CCC(=O)O)C2=O)c(C)c1` gave AmpC no deterg -15%, HCV inhibitor 19%, Pf growth 96h 5.9µM*, AMA1-RON2 inh -11%, AmpC detergent 9% and Pf growth 48h -2%.
Cc1ccc(C)c(Cn2nnc(C(=O)NCc3ccc(Cl)cc3Cl)c2N)c1 was read as AmpC detergent 14%.
CCOC(=O)CC(=O)CSc1nc2c(cc1C#N)CCCCCC2 was read as AmpC no deterg -10%, HCV inhibitor 6%, Pf growth 96h 1.2µM*, AMA1-RON2 inh 31%, AmpC detergent inconclusive and Pf growth 48h 2.3µM*.
COc1ccc(NC(=O)Cn2cc(S(=O)(=O)c3ccccc3)c(=O)c3cc(C)ccc32)cc1Cl was read as AmpC detergent -1%.
Screening CCOC(=O)/C(=C/c1c[nH]c2ccccc12)NC(C)=O returned AmpC no deterg 0%, HCV inhibitor 13%, Pf growth 96h 52%, AMA1-RON2 inh inconclusive, AmpC detergent -1% and Pf growth 48h 21%.
Screening O=C(c1ccc(Cn2c(=S)[nH]c3cc4c(cc3c2=O)OCO4)cc1)N1CCN(c2ncccn2)CC1 returned AmpC no deterg -22%, Pf growth 96h inconclusive, AmpC detergent -11% and Pf growth 48h 12µM*.
For COC(=O)c1ccc(COc2ccc(/C=C(\C#N)c3nc4ccccc4[nH]3)cc2OC)o1 the results were AmpC no deterg -26%, HCV inhibitor -24%, Pf growth 96h inconclusive, AMA1-RON2 inh -10%, AmpC detergent 1% and Pf growth 48h 1.3µM*.
Screening [O-]/C(=C(\C(=S)Nc1cccc2ccccc12)[n+]1ccccc1)c1ccc(OC(F)F)cc1 returned AmpC no deterg -36%, HCV inhibitor -19%, Pf growth 96h 15µM*, AMA1-RON2 inh -16%, AmpC detergent inconclusive and Pf growth 48h inconclusive.
`O=C(CCC1N=C2c3ccccc3N=C(SCc3ccc(Cl)cc3)N2C1=O)NC1CCCCC1` (stereo unspecified) gave AmpC detergent -3%.
CCOc1ccc(CCNC(=O)C2=C(C)C(=O)OC23CCCCC3)cc1 was read as AmpC detergent 17%.
For COc1ccc(CCNC(=O)C(=O)NCC(c2ccco2)S(=O)(=O)c2ccc(F)cc2)cc1 (stereo unspecified) the results were AmpC detergent 2%.
`C/C(CC(c1ccccc1)c1c(O)c2ccccc2oc1=O)=N\NC(N)=S` (stereo unspecified) gave AmpC no deterg -8%, HCV inhibitor 2%, Pf growth 96h 10µM*, AMA1-RON2 inh 35%, AmpC detergent inconclusive and Pf growth 48h inconclusive.
Cc1ccc(S(=O)(=O)c2cn(Cc3cccc(F)c3)c3cc(N4CCCC4)c(F)cc3c2=O)cc1 was read as AmpC detergent 10%.
`CC(C)(C)Nc1ncnc2sc(-c3ccccc3)cc12` gave AmpC no deterg -37%, HCV inhibitor inconclusive, Pf growth 96h inconclusive, AMA1-RON2 inh 32%, AmpC detergent -1% and Pf growth 48h -23%.
Screening O=S(=O)(c1ccccc1C(F)(F)F)N1CCN(S(=O)(=O)c2ccccc2C(F)(F)F)CC1 returned AmpC no deterg -14%, HCV inhibitor 19%, Pf growth 96h -21%, AMA1-RON2 inh -9% and AmpC detergent -17%.
Screening CCN1C(=NCc2ccc(OC)cc2)N[C@@H](c2ccccc2)C(C(=O)OC)=C1C returned AmpC no deterg -14%, HCV inhibitor -3%, Pf growth 96h inconclusive, AMA1-RON2 inh -5%, AmpC detergent inconclusive and Pf growth 48h -28%.
Screening Cc1ccc(NC2=NC(c3ccc(C)cc3)n3c(nc(C)cc3=O)N2)cc1 (stereo unspecified) returned AmpC no deterg -14%, HCV inhibitor -7%, Pf growth 96h 12µM*, AMA1-RON2 inh -3%, AmpC detergent inconclusive and Pf growth 48h inconclusive.
Screening CCn1c(=O)c(C(=O)CN(C)CC(=O)Nc2ccccc2Br)c(N)n(Cc2ccccc2)c1=O returned AmpC no deterg 17%, HCV inhibitor inconclusive, Pf growth 96h inconclusive, AMA1-RON2 inh 23%, AmpC detergent -20% and Pf growth 48h 10µM*.
Cc1ccc(OCC(=O)Nc2ccc(S(=O)(=O)N3CCOCC3)cc2)c(Br)c1 was read as AmpC no deterg 17%, Pf growth 96h inconclusive, AMA1-RON2 inh -12%, AmpC detergent -9% and Pf growth 48h 10µM*.
`COc1ccc(-c2csc(NC(=O)CSc3ccc(Br)cc3)n2)c(OC)c1` gave AmpC no deterg 35µM*, HCV inhibitor -9%, Pf growth 96h inconclusive, AMA1-RON2 inh -16%, AmpC detergent -1% and Pf growth 48h inconclusive.

Screening data (PubChem)
